Results filed as inconclusive are left out. The source made the active and inactive calls. Calls come from the whole dose curve; as a rule, active = well fitted curve in the direction sought with a large enough effect; inconclusive = small, poorly fitted or top-dose-only effect, or another doubt; inactive = no such curve, though single readings can be large; an effect the other way counts as inactive or inconclusive.
Key:
[1] = biological target: Rap guanine nucleotide exchange factor 3 (Homo sapiens) (UniProt O95398); test: Confirmatory qHTS for antagonist of cAMP-regulated guanine nucleotide exchange factor 3 (EPAC1) (AID 1645880); note: nearly all actives have a fitted effect of over 55% in size; note: potency is the fitted concentration of half-maximal effect
Chain of Rap guanine nucleotide exchange factor 3 (Homo sapiens) (O95398 whole entry, looked up): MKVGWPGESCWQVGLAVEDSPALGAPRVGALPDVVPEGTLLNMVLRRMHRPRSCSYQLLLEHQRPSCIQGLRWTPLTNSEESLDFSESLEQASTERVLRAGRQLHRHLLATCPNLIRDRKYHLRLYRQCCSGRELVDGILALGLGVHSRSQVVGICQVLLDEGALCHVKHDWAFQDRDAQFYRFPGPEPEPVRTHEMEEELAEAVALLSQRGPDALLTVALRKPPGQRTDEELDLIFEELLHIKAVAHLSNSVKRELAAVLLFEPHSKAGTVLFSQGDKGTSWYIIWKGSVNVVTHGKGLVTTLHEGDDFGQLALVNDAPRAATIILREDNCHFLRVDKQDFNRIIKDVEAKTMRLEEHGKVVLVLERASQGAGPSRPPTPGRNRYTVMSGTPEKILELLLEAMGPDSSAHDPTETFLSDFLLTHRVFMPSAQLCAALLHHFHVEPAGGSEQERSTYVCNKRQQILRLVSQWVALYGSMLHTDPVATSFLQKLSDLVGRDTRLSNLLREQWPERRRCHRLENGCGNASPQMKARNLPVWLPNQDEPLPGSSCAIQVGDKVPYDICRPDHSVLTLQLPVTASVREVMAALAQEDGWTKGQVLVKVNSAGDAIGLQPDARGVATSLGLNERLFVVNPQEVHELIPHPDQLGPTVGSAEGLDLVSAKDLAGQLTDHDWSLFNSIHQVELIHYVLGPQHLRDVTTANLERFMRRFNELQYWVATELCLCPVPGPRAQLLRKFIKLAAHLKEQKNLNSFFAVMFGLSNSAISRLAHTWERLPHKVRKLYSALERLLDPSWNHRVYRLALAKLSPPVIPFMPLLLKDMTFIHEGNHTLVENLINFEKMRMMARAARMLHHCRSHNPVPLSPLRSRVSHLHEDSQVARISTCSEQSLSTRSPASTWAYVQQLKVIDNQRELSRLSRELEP
Summary of the method: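 Nucleotide exchange uses 100 nM EPAC1, 250 nM RAP1B-BODIPY-GDP and 50 uM GDP, with compounds in a concentration-titration series. After 5 min at room temperature, fluorescence (480 nm ex/540 nm em) is read every 5 min for 30 min. Data are normalized to control ATA and DMSO.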

[2] = biological target: Rap guanine nucleotide exchange factor 3 (Homo sapiens) (UniProt O95398); test: Confirmatory qHTS for agonist of cAMP-regulated guanine nucleotide exchange factor 3 (EPAC1) (AID 1645881); note: nearly all actives have a fitted effect of over 75% in size; note: potency is the fitted concentration of half-maximal effect;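 for activation: EPAC1 catalysed release of BODIPY-GDP from Rap1B seen as fluorescence loss; 100% = effect of cAMP agonist control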
[3] = biological target: Rap guanine nucleotide exchange factor 4 (Homo sapiens) (UniProt Q8WZA2); test: Confirmatory qHTS for agonist of cAMP-regulated guanine nucleotide exchange factor 4 (EPAC2) (AID 1645884);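 note: nucleotide exchange releases bodipy-GDP from Rap1 and this lowers its fluorescence; % is set by controls: 0 for no effect and ±100 for the full control effect; nearly all actives have a fitted effect of over 65% in size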
Chain of Rap guanine nucleotide exchange factor 4 (Homo sapiens) (Q8WZA2 whole entry, looked up): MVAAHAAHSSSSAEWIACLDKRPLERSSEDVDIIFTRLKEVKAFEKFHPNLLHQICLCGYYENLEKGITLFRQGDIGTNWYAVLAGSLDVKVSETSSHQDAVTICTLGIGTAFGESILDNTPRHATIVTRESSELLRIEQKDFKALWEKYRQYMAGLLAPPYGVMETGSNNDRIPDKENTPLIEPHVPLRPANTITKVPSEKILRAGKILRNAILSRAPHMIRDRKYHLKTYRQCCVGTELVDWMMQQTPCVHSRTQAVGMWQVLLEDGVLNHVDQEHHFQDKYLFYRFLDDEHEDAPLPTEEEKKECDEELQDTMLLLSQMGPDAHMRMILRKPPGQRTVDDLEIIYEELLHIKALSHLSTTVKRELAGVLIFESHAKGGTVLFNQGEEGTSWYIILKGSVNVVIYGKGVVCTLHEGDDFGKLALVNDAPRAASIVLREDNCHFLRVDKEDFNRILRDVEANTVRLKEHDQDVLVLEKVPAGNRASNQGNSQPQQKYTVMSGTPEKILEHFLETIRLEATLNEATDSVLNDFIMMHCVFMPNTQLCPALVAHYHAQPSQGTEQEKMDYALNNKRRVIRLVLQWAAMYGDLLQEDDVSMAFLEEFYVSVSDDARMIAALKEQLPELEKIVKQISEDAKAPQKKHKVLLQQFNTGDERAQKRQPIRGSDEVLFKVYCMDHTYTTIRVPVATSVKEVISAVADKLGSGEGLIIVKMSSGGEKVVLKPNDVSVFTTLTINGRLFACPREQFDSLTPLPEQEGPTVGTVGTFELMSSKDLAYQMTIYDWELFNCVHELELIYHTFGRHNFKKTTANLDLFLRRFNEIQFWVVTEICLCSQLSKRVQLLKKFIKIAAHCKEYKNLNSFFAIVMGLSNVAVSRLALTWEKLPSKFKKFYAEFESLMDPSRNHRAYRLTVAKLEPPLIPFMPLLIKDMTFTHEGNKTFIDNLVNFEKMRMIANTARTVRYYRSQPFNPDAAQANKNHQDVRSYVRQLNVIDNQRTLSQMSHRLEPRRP

[4] = biological target: Rap guanine nucleotide exchange factor 4 (Homo sapiens) (UniProt Q8WZA2); test: Confirmatory qHTS for antagonist of cAMP-regulated guanine nucleotide exchange factor 4 (EPAC2) (AID 1645885); note: nearly all actives have a fitted effect of over 25% in size; note: potency is the fitted concentration of half-maximal effect; for activity change, negative = inhibition: % is set by controls: 0 for no effect and ±100 for the full control effect
[5] = biological target: Rap guanine nucleotide exchange factor 3 (Homo sapiens) (UniProt O95398); test: Counterscreen qHTS for antagonist of cAMP-regulated guanine nucleotide exchange factor 3 (EPAC1) (AID 1645888);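 note: fluorescence loss as bound BODIPY-GDP is released from Rap1B; % of control where 0% means no effect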
Summary of the method: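 Rap1B–BODIPY-GDP (250 nM) with 50 uM GDP; compounds pin-transferred to 9.74 nM–152 uM final (activator) or from 7.32 nM upwards (inhibitor). Fluorescence Ex/Em 480/540 nm read at 5 and 30 min, then after adding cAMP or buffer, at room temperature.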

Cc1[nH]n(-c2ccccc2)c(=O)c1C(c1cccc([N+](=O)[O-])c1O)c1c(C)[nH]n(-c2ccccc2)c1=O
inactive: Potency [2] | activation [3] 0.393% [at 17.1 µM, percent relative to cAMP agonist control] | Potency [4] | activity change, negative = inhibition [5] 23.8% [at 30.8 µM]
active: Potency [1] 44.7 µM

CCCN1C(=O)c2ccccc2NC1c1ccc(OC)cc1OC (centres undefined)
inactive: Potency [1] | Potency [2] | Potency [3] | Potency [4] | Potency [5]

CC(C)C1CC2=C(C(=O)OC(C)(C)O2)C(c2ccc(F)cc2)O1 (centres undefined)
inactive: Potency [1] | Potency [2] | activation [3] 4.14% [at 17.1 µM, percent relative to cAMP agonist control] | Potency [4] | activity change, negative = inhibition [5] -3.34% [at 30.8 µM]

COc1cc2c(cc1OC)-c1cc(NCc3ccccn3)nc(=O)n1CC2
inactive: Potency [2] | Potency [3] | Potency [4] | Potency [5]
active: Potency [1] 37.9 µM

Cc1ccc2nc3sc(C(=O)NCc4ccco4)c(N)c3cc2c1
inactive: Potency [1] | Potency [2] | activation [3] 2.22% [at 17.1 µM, percent relative to cAMP agonist control] | Potency [4] | activity change, negative = inhibition [5] 3.21% [at 30.8 µM]

O=C1C(=Cc2cn(-c3ccccc3)nc2-c2ccc(OCc3ccccc3)cc2)SC(=S)N1CCS(=O)(=O)O
active: Potency [1] 33.8 µM
inactive: Potency [2] | Potency [3] | Potency [4] | Potency [5]

CCOC(=O)/C(C#N)=C/c1ccc(N2CCCCC2)cc1
inactive: Potency [1] | activation [3] 7.82% [at 17.1 µM, percent relative to cAMP agonist control] | Potency [4] | activity change, negative = inhibition [5] -1.56% [at 30.8 µM]
active: Potency [2] 56.2 µM

Cn1c(=O)c2c(nc(N3CCOCC3)n2CCSc2ncccn2)n(C)c1=O
inactive: Potency [1] | Potency [2] | activation [3] 5.38% [at 17.1 µM, percent relative to cAMP agonist control] | activity change, negative = inhibition [5] -3.24% [at 30.8 µM]
active: Potency [4] 0.338 µM

CN(Cc1cccc2ncccc12)C(=O)c1cnn(-c2nccc(-c3ccccc3F)n2)c1C1CC1
active: Potency [4] 15.6 µM
inactive: Potency [1] | Potency [2] | Potency [3]

COc1ccccc1C(CC(=O)N1CCCC1)c1ccc2c(c1)OCO2 (centres undefined)
inactive: Potency [1] | Potency [2] | activation [3] 2.08% [at 17.1 µM, percent relative to cAMP agonist control] | Potency [4] | activity change, negative = inhibition [5] -9.86% [at 30.8 µM]

Cc1[nH]c2ccccc2c1/C=C/c1ccnc2ccccc12
inactive: Potency [1] | Potency [2] | Potency [3] | Potency [4]

Clc1ccc(CSc2nncn3c2cc2occc23)cc1
active: Potency [1] 75.7 µM
inactive: Potency [2] | Potency [3] | Potency [4] | Potency [5]

Cc1ccc(NC(=O)c2ccc(S(=O)(=O)N3CCCCCC3)cc2)nc1
inactive: Potency [1] | Potency [2] | activation [3] 5.15% [at 17.1 µM, percent relative to cAMP agonist control] | Potency [4] | activity change, negative = inhibition [5] -5.55% [at 30.8 µM]

CC(C(=O)Nc1ccccc1C(F)(F)F)n1nc(-c2ccccc2)c2c(c1=O)CCCC2 (centres undefined)
inactive: Potency [1] | Potency [2] | Potency [3] | Potency [4]

Cc1cccc(NC(=O)CC2Nc3cccc4cccc(c34)NC2=O)c1 (centres undefined)
active: Potency [1] 75.7 µM
inactive: Potency [2] | Potency [3] | Potency [4]

CCOc1cc(-c2nnc(NC(=O)C3=COCCO3)o2)cc(OCC)c1OCC
inactive: Potency [1] | Potency [2] | activation [3] -6.21% [at 17.1 µM, percent relative to cAMP agonist control] | Potency [4] | activity change, negative = inhibition [5] 3.19% [at 30.8 µM]

COc1ccccc1CNC(=O)CSc1ccc(-c2cccs2)nn1
inactive: Potency [1] | Potency [2] | Potency [3] | Potency [4]

COc1cc(/C=C/CNC[C@H]2O[C@@H](n3cnc4c(=O)[nH]c(N)nc43)[C@H](O)[C@@H]2O)ccc1O
inactive: Potency [1] | Potency [2] | Potency [3] | Potency [4] | Potency [5]

C=CCOc1ccc(/C=C2\SC(=S)N(C(C(=O)O)c3ccccc3)C2=O)cc1 (centres undefined)
active: Potency [1] 31.6 µM
inactive: Potency [2] | activation [3] 3.84% [at 17.1 µM, percent relative to cAMP agonist control] | Potency [4] | activity change, negative = inhibition [5] -23.9% [at 30.8 µM]

CCn1nc([N+](=O)[O-])c(C(C#N)c2nc3cc(C(F)(F)F)ccc3s2)c(Cl)c1=O (centres undefined)
inactive: Potency [2] | activation [3] 12.4% [at 17.1 µM, percent relative to cAMP agonist control] | Potency [4] | activity change, negative = inhibition [5] -19.4% [at 30.8 µM]
active: Potency [1] 12.6 µM

CCOc1ccccc1NC1c2ccccc2C(=O)N1Cc1ccco1 (centres undefined)
inactive: Potency [1] | Potency [2] | Potency [3] | Potency [4] | Potency [5]

COc1ccc(CCn2c(=N)c(S(=O)(=O)c3ccc(C)cc3)cc3c(=O)n4ccccc4nc32)cc1
active: Potency [1] 79.4 µM
inactive: Potency [2] | activation [3] -30.1% [at 17.1 µM, percent relative to cAMP agonist control] | Potency [4]

CC1=Nc2ccccc2/C1=C/c1sc(=S)n(-c2cccc(C(=O)O)c2)c1O
active: Potency [1] 44.7 µM
inactive: Potency [2] | activation [3] 2.42% [at 17.1 µM, percent relative to cAMP agonist control] | Potency [4]

COc1ccc(N2CCN(C3CCCCC3NS(=O)(=O)c3ccccc3)CC2)cc1 (centres undefined)
inactive: Potency [1] | Potency [2] | Potency [3]
active: Potency [4] 16.9 µM

O=C1[C@H](Cc2ccccc2)NCCCC[C@H](c2ccco2)N1Cc1ccccc1
inactive: Potency [1] | Potency [2] | Potency [3] | Potency [4]

COc1ccccc1NC(=O)Nc1nc(CC(=O)Nc2ccc(N(C)C)cc2)cs1
inactive: Potency [1] | Potency [2] | activation [3] 15.9% [at 17.1 µM, percent relative to cAMP agonist control] | Potency [4]

O=C(Nc1nc(-c2ccccc2)cs1)c1ccccc1NS(=O)(=O)c1ccc(F)cc1
inactive: Potency [2] | Potency [3]
active: Potency [1] 19 µM | Potency [4] 19 µM

CCOc1c(Cl)cc(Cl)cc1CNCCSc1nnnn1C
inactive: Potency [1] | Potency [2] | Potency [3] | Potency [4] | Potency [5]

O=C(Nc1cccc(Cl)c1)C1CCCN(C2=NS(=O)(=O)c3ccccc32)C1 (centres undefined)
inactive: Potency [1] | Potency [2] | Potency [3] | Potency [4] | Potency [5]

COc1cc2c(C#N)c(N3CCCC3)nc(N)c2c(N)n1
inactive: Potency [2] | Potency [3] | Potency [4] | Potency [5]
active: Potency [1] 37.9 µM

Cc1[nH][nH]c(=O)c1C(c1c(C)[nH][nH]c1=O)c1cn(Cc2ccccc2Cl)c2ccccc12
inactive: Potency [2] | Potency [3] | Potency [4] | Potency [5]
active: Potency [1] 75.7 µM

O=C(c1ccccc1)c1ccc2nc(-c3ccco3)c(-c3ccco3)nc2c1
inactive: Potency [2] | Potency [3] | Potency [4] | Potency [5]
active: Potency [1] 4.78 µM

COc1ccc(-n2nnnc2SCC(=O)c2ccc(O)c(O)c2)cc1
inactive: Potency [2] | Potency [3] | Potency [4] | Potency [5]
active: Potency [1] 9.53 µM

Cc1ccc(-c2cc([C@H]3[C@@H]4C=CCC[C@@]4(C)C(=O)N3Cc3ccccc3)ccc2F)cc1
inactive: Potency [1] | Potency [2] | activation [3] -2.1% [at 17.1 µM, percent relative to cAMP agonist control] | Potency [4] | activity change, negative = inhibition [5] -9.39% [at 30.8 µM]

COc1ccc(N2CCN(C(=O)COC(=O)c3ccc(C)o3)CC2)cc1
inactive: Potency [1] | Potency [2] | activation [3] 5.39% [at 17.1 µM, percent relative to cAMP agonist control] | Potency [4] | activity change, negative = inhibition [5] -20% [at 30.8 µM]

CNC(=O)c1c(NC(=O)C2=COCCO2)sc(C)c1C
inactive: Potency [1] | Potency [2] | Potency [3] | Potency [4] | Potency [5]

CCCCCNC(=O)C(c1cc2ccccc2o1)n1c(=O)c(-c2ccco2)nc2ccccc21 (centres undefined)
inactive: Potency [2] | Potency [3] | Potency [5]
active: Potency [1] 16.9 µM | Potency [4] 10.7 µM

Cc1cccc(NCC(=O)N/N=C\c2ccc[nH]2)c1
inactive: Potency [1] | Potency [2] | Potency [3] | Potency [4] | Potency [5]

Cc1ccc(S(=O)(=O)N2[C@@H](c3ccc(Br)cc3)C(C(=O)O)=CC[C@H]2c2ccc(C(C)C)cc2)cc1
inactive: Potency [2] | Potency [3] | Potency [4] | Potency [5]
active: Potency [1] 16.9 µM

OC1CCN(c2c3c(nc4cc(-c5cccc(F)c5)nn24)CCCC3)CC1
inactive: Potency [1] | Potency [2] | Potency [3] | Potency [4] | Potency [5]

Cc1cccc(Cn2cc(SCC(=O)Nc3nccs3)c3ccccc32)c1
inactive: Potency [1] | Potency [2] | Potency [3] | Potency [4] | Potency [5]

Cc1ccc(Cl)c2sc(N3CCN(C(=O)c4ccco4)CC3)nc12
inactive: Potency [1] | Potency [2] | activation [3] 3.67% [at 17.1 µM, percent relative to cAMP agonist control] | Potency [4] | activity change, negative = inhibition [5] -12.9% [at 30.8 µM]

Cc1[nH]c2ccccc2c1C(c1ccccc1)c1cccs1 (centres undefined)
inactive: Potency [1] | Potency [2] | Potency [3] | Potency [4] | Potency [5]

CNc1nc(-c2ccc(OC)cc2)c(-c2ccc(OC)cc2)s1
active: Potency [4] 23.9 µM
inactive: Potency [1] | Potency [2] | Potency [3] | Potency [5]

CCc1ccc(/C=C2/SC(=S)N(CCCC(=O)Nc3ccccc3C(=O)O)C2=O)cc1
inactive: Potency [2] | Potency [3] | Potency [4] | Potency [5]
active: Potency [1] 75.7 µM

CCOC(=O)Cc1nnc(NC(=O)CSc2nnc3c(n2)[nH]c2ccccc23)s1
inactive: Potency [2] | activation [3] 6.98% [at 17.1 µM, percent relative to cAMP agonist control] | Potency [4] | activity change, negative = inhibition [5] -37.4% [at 30.8 µM]
active: Potency [1] 44.7 µM

CCN(CC(=O)Nc1ccc(NC(C)=O)cc1)CC(=O)Nc1ccc(F)c(Cl)c1
inactive: Potency [1] | Potency [2] | activation [3] 5.14% [at 17.1 µM, percent relative to cAMP agonist control] | Potency [4] | activity change, negative = inhibition [5] 3.51% [at 30.8 µM]
